Screening results as filed in PubChem BioAssay.
V-ATPase pH: regulators of yeast V-ATPase proton pumping, primary screen, pHLuorin cytosolic pH fluorescence. 350,000 compounds, 0.37% hits. response, % at 10 µM. S. cerevisiae; in the data active = response mostly above about 7.3%, no sharp cut-off; inactive = mostly below about 5.4%; note: actives read high
PfHsp90 set2: growth inhibition of PfHsp90-expressing yeast, primary screen, antimalarial PfHsp90 inhibitor project, S. cerevisiae, BacTiter-Glo luminescence, single point, set 2. BacTiter-Glo ATP, 48 h; yeast lacking PDR1 and PDR3 efflux regulators. inhibition, % at 9.4 µM. 310,000 compounds, 0.32% hits;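 active = every replicate shows inhibition above about 80%, whatever the replicate mean, limit read from the data; inconclusive = mean inhibition reaches the set limit but some replicate falls short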;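 note: 0% = DMSO neutral controls and 100% = 20 µM radicicol positive controls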
tim23-1 inh: growth inhibitors of tim23-1 mutant yeast, primary screen, luminescence, uHTS | 330,000 compounds, 1.3% hits | S. cerevisiae tim23-1 growth, BacTiter-Glo luminescence, 24 h | inhibition, % at 20 µM | AID 463212, 2010;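 active = growth inhibition of the mutant yeast at or above 50%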;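 note: temperature-sensitive mutant grown at 25 °C; plate controls were DMSO-treated mutant yeast for no effect and medium wells lacking yeast for full effect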
TIM10 inh: growth inhibitors of isogenic TIM10 control yeast, primary screen, counter-screen for tim10-1 yeast inhibitor project, luminescence, uHTS; S. cerevisiae TIM10 strain growth, BacTiter-Glo luminescence, 24 h; inhibition, % at 10 µM; 330,000 compounds, 1.4% hits; AID 463195, 2010;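 active = inhibition of 40% or more at the single tested concentration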;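 note: wild-type TIM10 isogenic control strain grown at permissive 25 °C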
SKKanGAS inh: S. pyogenes SKKanGAS growth inhibitors in kanamycin, primary screen, streptokinase expression inhibitor project, SKKanGAS strain, BacTiter-Glo luminescence. 300,000 compounds, 1.3% hits. AID 1662, 2009. inhibition, % at 7.5 µM. 6 h;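 active = mean replicate score, as percent of positive control median, at least 50; inconclusive = mean below 50 but one replicate at or above 50; inactive = mean and every replicate below 50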;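 note: strain carries kanamycin resistance gene driven by streptokinase promoter and grows in 40 µg/ml kanamycin; loss of luminescence reflects streptokinase promoter inhibition or plain growth inhibition; 0% = median of DMSO wells and 100% = positive control at its reference dose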
tim10-1 inh: growth inhibitors of tim10-1 mutant yeast, primary screen, luminescence, uHTS; S. cerevisiae tim10-1 ts strain growth, BacTiter-Glo, 24 h; inhibition, % at 20 µM; 330,000 compounds, 2.2% hits; AID 463190, 2010;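 active = inhibition of at least 40%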;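 note: mutant grown at 25 °C; 0% = DMSO wells with yeast and 100% = wells holding no yeast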
Starred values were filed as active, the others as inactive; ? = inconclusive; / = no result shown. Sampled rows, rich in hits. Any-hit rate of the full collection: about 4.6%.

SMILES	V-ATPase pH	PfHsp90 set2	tim23-1 inh	TIM10 inh	SKKanGAS inh	tim10-1 inh
CC(C)c1c(O)ccc2c1CC[C@H]1C(C)(C)CCC[C@]21C	-7	113*	/	/	/	/
CC(=O)Nc1nnc(SCC(=O)c2ccc(F)cc2)s1	3	-21	6	13	-17	16
Cc1ccc2c(c1)C(=O)CC1(CCC(C(C)(C)C)CC1)O2 (stereo not drawn)	4	-16	15	-5	68*	9
CC(C)CC(=O)/C(=C\c1ccc(Cl)cc1Cl)n1cncn1	2	129*	/	/	-58	/
Cc1ccc(/C=[N+](/C)[O-])cc1	3	5	7	-6	7	7
CC(C)C[C@H](NC(=O)c1[nH]cnc1C(=O)N[C@@H](C)C(=O)OCc1ccccc1)C(=O)OC(C)(C)C	4	-14	35	23	20	19
COc1ccc2c(c1)C=C(C(=O)NCc1ccc(Cl)cc1)CO2	2	98*	35	-15	7	27
CC(C)Cn1c(=O)c(C(=O)Nc2ccncc2)c(O)c2ccccc21	-1	106*	14	12	96*	-8
CCC(Oc1ccccc1)C(=O)Nc1ccccc1N1CCCCC1 (stereo not drawn)	2	36	20	-23	61*	-6
CCOC(=O)c1nc(Nc2ccc(Nc3ccccc3)cc2)c2ccccc2n1	2	-10	/	/	56*	/
COc1ccc(/C=C/C(=O)NC(=S)NNC(=O)c2cc(OC)c(OC)c(OC)c2)cc1OC	5	/	16	30	89*	21
O=C1C(Cl)=C(NCCc2ccccc2)C(=O)c2ccccc21	12*	116*	/	/	/	/
CN(C)S(=O)(=O)c1ccc(-c2csc(N/N=C/c3ccc(O)cc3)n2)cc1	4	10	22	34	65*	14
O=C(COC(=O)C1CC2C=CC1C2)Nc1cccc(S(=O)(=O)N2CCCCC2)c1 (stereo not drawn)	6	-27	14	21	-4	17
c1cncc(CNCc2ccco2)c1	2	-16	/	/	5	/
COC(=O)c1cn(-c2ccccc2)c(=O)c2ccccc12	0	2	40	0	11	28
CC1(C)CC(=O)C(CC(=O)Nc2cc(C(F)(F)F)ccc2Cl)C(=O)C1	1	6	33	23	4	22
COc1ccc(CCN2C(=O)c3[nH]nc(-c4ccccc4O)c3C2c2cccc(Cl)c2)cc1 (stereo not drawn)	2	-15	31	6	71*	33
O=C1C=CC(=O)N1c1ccc(Nc2ccccc2)cc1	5	126*	/	/	/	/
COc1cccc(OCCc2c(C)n[nH]c2C)c1	-4	-5	10	10	6	14
CCSc1nc2c(cnn2-c2ccccc2)c(=O)n1N	0	-14	7	-17	4	-30
COC(=O)c1ccc(CSc2n[nH]c(=S)s2)o1	1	25	6	10	63*	2
COc1ccc(C2=NOC(CNC(N)=S)C2)cc1 (stereo not drawn)	3	-1	-3	0	51*	11
COc1ccc(Cn2c(-c3ccco3)nc3oc4ccccc4c(=O)c3c2=O)cc1	2	/	6	9	?	9
CN(c1ccccc1)c1nc(N2CCCC2)nc(-n2ccnc2)n1	1	-11	-39	19	52*	-4
SMILES	V-ATPase pH	PfHsp90 set2	tim23-1 inh	TIM10 inh	SKKanGAS inh	tim10-1 inh
COCCCNC(=O)Cn1c(=O)oc2cc(S(=O)(=O)N3CC(C)CC(C)C3)ccc21 (stereo not drawn)	20*	21	-5	-9	-3	2
O=Cc1sc(N2CCOCC2)nc1-c1ccccc1	/	/	18	1	13	11
CSc1ccccc1OCc1cc(C(=O)N2CCN(C)C(c3ccccc3)C2)no1 (stereo not drawn)	0	135*	48	6	3	35
CC(C)C(=O)NC(c1ccco1)c1ccc2cccnc2c1O (stereo not drawn)	1	10	35	18	87*	26
O=c1[nH]c(=S)[nH]c2c1C(c1ccc(Br)cc1)c1c([nH]c(=S)[nH]c1=O)O2	147*	-107	/	/	5	/
CCN(CC)Cc1nc2c(c(=O)[nH]1)C1(CCCC1)Cc1ccccc1-2	-1	/	26	38	-17	36
CC(C)c1nc2sc3c(c2c(=O)[nH]1)CC(C)(C)OC3	-1	-9	2	12	0	18
Cc1ccc(S(=O)(=O)N2CCN(Cc3ccccc3)CC2)s1	/	20	27	11	/	14
Cc1cccc(C)c1OC(=O)C(c1ccccc1)c1ccccc1	3	-4	16	26	71*	13
COc1cc(C(=O)NNC(=S)NC(=O)c2ccc3c(c2)OCO3)cc(OC)c1OC	-1	/	19	32	77*	16
COc1cccc(C2NC(=O)c3ccccc3O2)c1OC (stereo not drawn)	-2	/	14	4	-6	21
CN(C)c1ccc(/C=N/NC(=O)CN(c2cccc(Cl)c2)S(C)(=O)=O)cc1Br	2	-2	11	2	6	9
C[C@]12CCC(=O)CC1=CCC1C3CC=C(C#N)[C@@]3(C)CC[C@@]12O (stereo partly drawn)	71*	-7	21	-16	-1	17
Cn1nc(-c2ccccc2)c(CSc2ccccc2Cl)c1Cl	2	-1	-10	-14	75*	-21
COc1ccc(C(=O)NC(=S)NNC(=O)c2ccco2)cc1	1	-32	-21	15	53*	-8
CC(C)Oc1ccc(CNC(=O)CCCN2C(=O)C(c3ccccc3)Oc3cccnc32)cc1 (stereo not drawn)	1	21	9	7	0	14
CCOC(=O)c1cc2c(c(-c3ccccc3)n1)[C@@H](CCO)N(S(=O)(=O)C(C)(C)C)C2	-4	-10	/	/	/	/
CCOc1cc(/C=N/Nc2cc(C)nc(-n3nc(C)cc3C)n2)ccc1O	0	-25	5	-4	66*	13
CCOc1ccccc1Oc1cn[nH]c1-c1ccc(O)cc1O	-2	-8	14	19	0	8
Cc1ccc([C@@H]2C[C@H]3[C@@H](CN2S(=O)(=O)c2ccc(Cl)cc2)C(=O)C[C@@H](c2ccc(C)cc2)N3S(=O)(=O)c2ccc(Cl)cc2)cc1	-2	/	/	/	/	/
O=S(=O)(Nc1ccc(O)c(Sc2nc3ccccc3s2)c1)c1ccc(F)cc1	3	-3	29	9	6	18
